HCV inhibitor: qHTS Assay for Inhibitors of Hepatitis C Virus (HCV). Huh7.5.1 HCVcc-Cre infection, luciferase reporter, 44 h. Potency, µM (titrated, usually from 41.8 µM), inactives show at the top dose activity change, negative = inhibition, hits mostly inhibitors. 3.4% of 340,000 active. AID 651820, 2012; note: potency is the fitted concentration of half-maximal effect
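Seed cells (1,000/well) for 4 h; treat with compound and infect with HCVcc-Cre, moi about 0.5. Incubate 44 h, then detect luciferase activity.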
Lassa entry inh: qHTS for Inhibitors of binding or entry into cells for Lassa Virus; Lassa virus pseudotype entry inhibition, cell reporter; Potency, µM (highest dose often 37.9 µM), without a hit: at the highest dose activity change, negative = inhibition, usual class: inhibitors; 1.2% of 300,000 active; AID 540256, 2011; calls by dose curve; tested in HEK293 cells; note: potency is the fitted concentration of half-maximal effect; nearly all actives have a fitted effect of over 50% in size
Pf growth 48h: Primary qHTS for delayed death inhibitors of the malarial parasite plastid, 48 hour incubation; Potency, µM (top dose mostly 28.7 µM), for the others: top-dose activity change, negative = inhibition, most hits filed as inhibitors; P. falciparum luciferase growth in erythrocytes, 48 h; 5.9% of 310,000 active; note: potency is the fitted concentration of half-maximal effect
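Luciferase-expressing P. falciparum in infected erythrocytes (2% hematocrit, 0.1% parasitemia final) in RPMI 1640/0.5% Albumax were exposed to compound for 48 hours at 37 C, 5% CO2; growth read as luminescence.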
HCMV inh: qHTS Assay for inhibitors of the human cytomegalovirus (HCMV); HFF cells, HCMV-luciferase reporter, 72 h; hits give low values; activity change, negative = inhibition, % at 57.5 µM; 4.5% of 410,000 active; in the data active = activity change below about -60%; inconclusive = no clear call, values can overlap the other calls; inactive = above about -39%
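After 16 h attachment at 37C, HFF cells received test compound and HCMV-luciferase (1 PFU/cell); reporter luminescence read 72 h later, data normalized against buffer-only and known inhibitor Salinomycin.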
MARV entry inh: qHTS for inhibitors of binding or entry into cells for Marburg Virus; Marburg virus pseudotyped entry inhibition, cell reporter; Potency, µM (series often up to 37.8 µM), without a hit: top-dose activity change, negative = inhibition, hits mostly inhibitors; 1.8% of 300,000 active; calls by dose curve; tested in HEK293 cells; note: potency is the fitted concentration of half-maximal effect
Pf growth 96h: Primary qHTS for delayed death inhibitors of the malarial parasite plastid, 96 hour incubation; Potency, µM (doses to about 28.7 µM), inactives show top-dose activity change, negative = inhibition, actives largely listed as inhibitors; AID 504834, 2011; 6.9% of 320,000 active; P. falciparum luciferase reporter growth, 96 h; note: potency is the fitted concentration of half-maximal effect
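Erythrocytes infected with luciferase-expressing P. falciparum were dispensed at 2% hematocrit and 0.05% parasitemia (final), then incubated with compounds 96 hours at 37 C in 5% CO2. Luminescence after detection reagent addition reported growth.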
An asterisk follows results filed as active; ? = inconclusive; · = not tested or not shown; [ ] = dose if it differs, or a comment. An excerpt weighted towards active compounds, which were near 14% of everything screened. Unless noted, calls come from the whole dose curve; as a rule, active = well fitted inhibition curve with a large enough effect; inconclusive = small, poorly fitted or top-dose-only effect, or another doubt; inactive = no such curve, though single readings can be large or run the other way. % is set by controls: 0 for no effect and ±100 for the full control effect.

SMILES | HCV inhibitor | Lassa entry inh | Pf growth 48h | HCMV inh | MARV entry inh | Pf growth 96h
CCOc1ccccc1OCCNC1CCCC1 | -11% | -3% | -2% | -19 | -1% | -1%
O=C(NCCCN1CCOCC1)c1ccccc1N1C(=O)[C@@H]2Cc3c([nH]c4ccccc34)C(c3ccc(F)cc3)N2C1=O (stereo partly drawn) | -19% | · | 13µM* | -8 | · | ?
C/C(=N\NC(=O)c1ccc(Cn2cc(Br)cn2)o1)c1cccc(NC(=O)C(C)C)c1 | ? | ? | -15% | -9 | ? | 12µM*
COc1cccc(-n2cc(C(=O)Nc3cc(C)c(Cl)cc3OC)c3ccccc3c2=O)c1 | · | -10%[46.1 µM] | · | ? | · | ·
Cc1ccc(-c2noc(CCCC(=O)NC3CCCC3)n2)cc1 | ? | -26%[46.1 µM] | -28% | -80* | ? | 29%
COc1ccc(C(=O)N=C2SC3CS(=O)(=O)CC3N2c2ccc(N(C)C)cc2)cc1OC (stereo not drawn) | -25% | · | -22% | -9 | · | 9.3µM*
Cc1ccc(C)c(Nc2nnc(-c3ccc(C)c(S(=O)(=O)N4CCN(C)CC4)c3)c3ccccc23)c1 | · | ? | · | -6 | -16%[46.1 µM] | ·
CCN(CC(=O)Nc1cc(Cl)ccc1C)c1ncnc2sc(C)c(C)c12 | 25µM* | 0% | ? | -78* | ? | ?
O=C(Nc1ccccc1SCC1CSc2nc3ccccc3c(=O)n21)c1cccc(Cl)c1 (stereo not drawn) | -5% | 2.5µM* | 10µM* | -96* | ? | ?
CCN1c2ccccc2-c2nc(SCC(=O)NCc3ccc(C)cc3)ncc2S1(=O)=O | · | -18%[46.1 µM] | · | 0 | · | ·
CC1=C(C(=O)OC(C)C)C(c2ccccc2)NC(=O)N1C (stereo not drawn) | 5% | · | -4% | -7 | · | 9.3µM*
CCOC(=O)c1[nH]c2ccccc2c1NC(=O)c1ccc2c(c1)OCO2 | ? | · | · | 23 | · | -9%
Cc1ccc2cc3cc(C(=O)NCCC(C)C)oc3nc2c1 | ? | ? | 10µM* | -21 | -5% | ?
CCC1CCCCN1Cc1c(O)ccc2c(=O)c(-c3ccccc3)coc12 (stereo not drawn) | -8% | ? | ? | -92* | ? | -9%
O=[N+]([O-])c1ccc(-c2csc(NN=C3CCCC3)n2)cc1 | 8.9µM* | 14%[46.1 µM] | 0% | ? | ? | ?
Cc1cccc(CSc2nnc(CCCCCNC(=O)OC(C)(C)C)o2)c1 | ? | ? | 9.3µM* | 4 | ? | -9%
NS(=O)(=O)c1ccc(CNC(=O)c2cc(-c3cccs3)nc3ccccc23)cc1 | -10% | · | -2% | -34 | · | 1%
Cc1ccc2nc(Cl)c(C3CC(c4cccs4)=NN3S(C)(=O)=O)cc2c1 (stereo not drawn) | -3% | -2% | ? | -60* | 17% | ?
COc1ccc(NC(=O)N(C)[C@H]2C[C@H]3c4[nH]c5c(-c6ccccc6)cccc5c4CCN3C(=O)[C@H]2[C@H](C)O)cc1 | · | · | · | 27 | · | ·
Cc1cccc(NC(=O)CCc2ccc(N3C(N)=NC(N)=NC3(C)C)cc2)c1 | · | · | · | -99* | · | ·
COc1ccc(NC(=O)c2cc(-c3ccncc3)nc3ccccc23)c(OC)c1 | ? | ? | · | -6 | 5.6µM* | ·
Cn1c(=O)c2c(nc(NCc3ccco3)n2C/C=C/c2ccccc2)n(C)c1=O | 2.5µM* | 10µM* | 8.3µM* | -96* | 13µM* | 9.3µM*
O=C(NCCOC(=O)c1cccs1)c1cccnc1 | 19% | 13% | 28% | -4 | 1% | ?
Cc1nn(-c2ccccc2)c(C)c1C(=O)OCC(=O)N1CCN(S(=O)(=O)c2ccccc2)CC1 | 7% | -4% | -13% | 0 | 8% | -17%
